Hits are enriched below; roughly 3.4% of the tested compounds scored in any of these assays.
HSF1 activator = increases HSF-1 driven luciferase reporter signal. activation, % at 9 µM. NIH3T3-HGL HSF-1 luciferase reporter, MG132, 8 h; 100% = twice DMSO control signal. AID 504408. 300,000 compounds, 1.7% hits;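 active means mean replicate activation of at least 50% with a set share of replicates each reaching 50%; inconclusive means only one of those two conditions met; inactive means mean below 50% and too few replicates reaching it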
Vif inh = blocks HIV Vif function; inhibition, % at 7.49 µM; HEK293T cells, Vif self-association by quenched fluorescence, imaging, 24 h; 340,000 compounds, 0.35% hits; in the data active means inhibition above about 50%, passing the limit was not always enough; inconclusive means no clear call, values can overlap the other calls; inactive means below about 31%
HSF1 inhib = HSF1 inhibition. NIH3T3-HGL HSE-luciferase, MG132-induced, luminescence 8 h; active compounds read low. activity change, negative = inhibition, % at 7.5 µM (by protocol). 300,000 compounds, 0.77% hits. AID 2098;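 active means more than half of replicate wells show activity change below -50%, luminescence cut by over half; inconclusive means some wells, but at most half, below -50%; inactive means no replicate well below -50%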;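 further: luciferase reports HSF-1 transcriptional activity via heat shock element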
esBAF inh = blocks esBAF chromatin remodeling in mouse ES cells | Bmi1-luciferase knock-in reporter, 24 h; 100% = twice the neutral-well signal | reporter increase, % at 12.5 µM | 350,000 compounds, 2% hits; in the data active means activation above about 40%; inconclusive means no clear call, values can overlap the other calls;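 further: a rise in the Bmi1 reporter signal indicates esBAF inhibition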
Hits are given with their value; ! = a repeat was not active.

How did CC(=O)/C(=C/c1ccccc1)C(=O)Nc1ccccc1C do in these assays?
HSF1 activator: 54.7; Vif inh: inactive; HSF1 inhib: inactive; esBAF inh: inactive

What do the screens show for `FC(F)(F)c1cccc(N2CCN(c3ccc4nnc(-c5ccccc5)n4n3)CC2)c1`?
HSF1 activator: inactive; HSF1 inhib: inactive; esBAF inh: inactive

Results for O=C1CC(N(Cc2ccc3c(c2)OCO3)C(=O)Nc2ccc(F)cc2)C(=O)N1c1ccccc1 (stereo unspecified) ?
HSF1 activator: 57; Vif inh: inactive; HSF1 inhib: inactive; esBAF inh: inactive

What do the screens show for `CCNC(=S)N1CCN(S(=O)(=O)c2cccc(C(F)(F)F)c2)CC1`?
HSF1 activator: 72; Vif inh: inactive; HSF1 inhib: inactive; esBAF inh: inactive

What do the screens show for `N#Cc1cn(-c2ccccc2)nc1-c1ccc2c(c1)OCCO2`?
HSF1 activator: inactive; Vif inh: inactive; HSF1 inhib: inactive; esBAF inh: 51

What do the screens show for `O=C(O)Cn1c2c(c3ccccc31)CSc1ccc(Cl)cc1-2`?
HSF1 activator: 269; Vif inh: inactive; HSF1 inhib: inactive; esBAF inh: inactive

Results for O=C(Nc1ccccc1)c1ccc(-c2ccccc2C(F)(F)F)o1 ?
Vif inh: inactive; esBAF inh: 52

How did COC(=O)c1ccc(C(=O)OC)c(NS(C)(=O)=O)c1 do in these assays?
HSF1 activator: inactive; Vif inh: 72.3; HSF1 inhib: inactive; esBAF inh: inactive

How did CC(=O)c1cccc(NC(=O)c2cc(-c3cccs3)on2)c1 do in these assays?
HSF1 activator: inactive; Vif inh: inactive; HSF1 inhib: inactive; esBAF inh: inactive

How did CCC(=O)n1nc(-c2cccnc2)nc1NCc1cccs1 do in these assays?
HSF1 activator: inactive; Vif inh: inactive; HSF1 inhib: -91; esBAF inh: inactive

Results for O=c1ccnc(SCn2nnc3ccccc3c2=O)[nH]1 ?
HSF1 activator: inactive; Vif inh: inactive; HSF1 inhib: inactive

How did CC(=O)c1cc(CC=C(C)C)c(O)c(CC=C(C)C)c1O do in these assays?
HSF1 activator: inactive; Vif inh: 64; HSF1 inhib: inactive; esBAF inh: inactive

How did CSc1ccccc1C(=O)N1CCN(c2ncccn2)CC1 do in these assays?
HSF1 activator: inactive; Vif inh: inactive; HSF1 inhib: -70

Results for CC(C)(C)C(=O)/C(=C/c1ccc(Cl)cc1)n1cncn1 ?
HSF1 activator: 150; Vif inh: inactive; HSF1 inhib: inactive; esBAF inh: inactive

Results for CCOC(=O)N1CCN(S(=O)(=O)c2ccc3c(c2)OCC(=O)N3)CC1 ?
HSF1 activator: inactive; HSF1 inhib: -52; esBAF inh: inactive

How did COc1cc(/C=N/NC(=O)c2ccncc2)ccc1OC(C)=O do in these assays?
HSF1 activator: inactive; Vif inh: inactive; HSF1 inhib: inactive; esBAF inh: inactive

Results for Cc1ccccc1NC(=S)N(Cc1cccs1)C1CCCC1 ?
HSF1 activator: inactive; Vif inh: 51; HSF1 inhib: inactive; esBAF inh: inactive

How did C[C@@H]1CN([C@@H](C)CO)C(=O)c2cc(C#CC3CCCCC3)cnc2O[C@H]1CN(C)S(=O)(=O)c1ccc(F)cc1 do in these assays?
esBAF inh: inactive

What do the screens show for `Cc1nc2ccccc2c(=O)n1/N=C/c1ccc([N+](=O)[O-])o1`?
HSF1 activator: inactive; HSF1 inhib: inactive

What do the screens show for `c1ccc(-n2ncc3c(NCc4cccs4)ncnc32)cc1`?
HSF1 activator: 66; Vif inh: inactive; HSF1 inhib: inactive; esBAF inh: 45

How did COc1cccc(-c2cnc(C(O)c3ccc(F)cc3)[nH]2)c1 (stereo unspecified) do in these assays?
Vif inh: inactive; esBAF inh: 55.9

How did CC(C)NC(=O)N[C@H]1C=C[C@@H](CC(=O)NCc2ccc(Oc3ccccc3)cc2)O[C@@H]1CO do in these assays?
esBAF inh: inactive

How did Cc1cc(C(C)(C)C)oc1C(=O)N(CC(=O)NC1CCCC1)c1c(C)cccc1C do in these assays?
HSF1 activator: inactive; Vif inh: inactive; HSF1 inhib: -53

What do the screens show for `CCOc1ccc2nc(N3CCCC(C(=O)N4CCN(CC)CC4)C3)sc2c1` (stereo unspecified)?
HSF1 activator: inactive; Vif inh: inactive; HSF1 inhib: inactive; esBAF inh: inactive

How did CCOC(=O)c1c(-c2ccc(C)cc2)csc1NC(=O)c1cccc(N2C(=O)CCC2=O)c1 do in these assays?
HSF1 activator: inactive; Vif inh: inactive; HSF1 inhib: inactive

How did O=C(Cc1ccccc1)Nc1nc(-c2ccc(F)c(F)c2)cs1 do in these assays?
HSF1 activator: inactive; Vif inh: inactive; HSF1 inhib: inactive; esBAF inh: inactive

Results for CC1(C)CC(=O)C2=C(C1)N1C(=C(C#N)C2c2ccc(Cl)cc2)N=C(N)c2ccccc21 (stereo unspecified) ?
HSF1 activator: 75.6; Vif inh: inactive; HSF1 inhib: inactive; esBAF inh: inactive

How did CC(C)NC(=O)Nc1ccc2c(c1)C(=O)N([C@H](C)CO)C[C@H](C)[C@H](CN(C)S(=O)(=O)c1ccccc1)O2 do in these assays?
esBAF inh: inactive

What do the screens show for `Cc1cccc(Nc2nc(-c3ccc(F)c(C)c3)cs2)n1`?
HSF1 activator: 67; Vif inh: inactive; HSF1 inhib: inactive; esBAF inh: 58

How did Cc1ccc(/C=C(/C#N)c2nc(CCN3C(=O)c4ccccc4C3=O)cs2)cc1 do in these assays?
HSF1 activator: inactive; Vif inh: inactive; HSF1 inhib: -53; esBAF inh: inactive

How did O=C(CCCOc1ccc(Cl)cc1)N1CCCCC1 do in these assays?
HSF1 activator: inactive; Vif inh: inactive; HSF1 inhib: inactive; esBAF inh: inactive

What do the screens show for `COc1ccc(S(=O)(=O)N(C)C[C@H]2Oc3ccc(NS(=O)(=O)c4cn(C)cn4)cc3C(=O)N([C@H](C)CO)C[C@H]2C)cc1`?
esBAF inh: inactive

Results for CCc1ccc(NC(=O)CSc2ccc(-c3cccnc3)nn2)cc1 ?
HSF1 activator: inactive; Vif inh: inactive; HSF1 inhib: -75.9; esBAF inh: inactive

What do the screens show for `CC1Cc2ccccc2N1CC(=O)NC(=O)NCc1ccccc1` (stereo unspecified)?
HSF1 activator: inactive; Vif inh: inactive; HSF1 inhib: -75

Results for COC(=O)C(C)Sc1ncnc2c1nnn2-c1ccc(F)cc1 (stereo unspecified) ?
HSF1 activator: 126; Vif inh: inactive; HSF1 inhib: inactive; esBAF inh: inactive

What do the screens show for `Cn1c(/C=C/c2ccccc2[N+](=O)[O-])nc2ccccc2c1=O`?
HSF1 activator: inactive; Vif inh: inactive; HSF1 inhib: inactive; esBAF inh: inactive

How did COc1ccc(CNC(=O)CN(C)CC(=O)Nc2ccccc2Br)cc1 do in these assays?
Vif inh: inactive; esBAF inh: inactive

What do the screens show for `C[C@H]1CN([C@@H](C)CO)C(=O)c2cc(C#Cc3ccccc3)cnc2O[C@H]1CN(C)C(=O)c1ccccc1F`?
esBAF inh: inactive

How did COc1cccc(NC(=O)Nc2ccc3c(c2)C(=O)N(C)[C@H]2CC[C@@H](CC(=O)NCCc4ccccc4)O[C@H]2CO3)c1 do in these assays?
esBAF inh: inactive

What do the screens show for `O=C(CCCn1c(=S)[nH]c2cc3c(cc2c1=O)OCO3)NCc1ccco1`?
HSF1 activator: 55; Vif inh: inactive; HSF1 inhib: inactive; esBAF inh: inactive

What do the screens show for `O=C(Cn1cc(C(=O)c2ccco2)c2ccccc21)Nc1ccccc1`?
HSF1 activator: inactive; Vif inh: inactive; HSF1 inhib: inactive; esBAF inh: inactive

What do the screens show for `Cc1cccc(N(CC(=O)NCc2ccc(F)cc2)C(=O)c2csnn2)c1C`?
HSF1 activator: 52; Vif inh: inactive; HSF1 inhib: inactive

From PubChem BioAssay
